Laboratory results: PubChem BioAssay AID463173 (ICCB-Longwood Screening Facility, Harvard Medical School, 2010)
Among all 52,000 compounds or so, about 1,700 (3.3%) were called active. Many of the other results were omitted from the sample, so actives are more common in it than they were. A number with no mark means an inactive call. Cut-off read from the data, not from the text of the source: active = survival mostly below about 52% (no sharp cut-off); inactive = mostly above about 56%.

The compounds below were run on Wild type (assay: S. aureus survival, RN4220 and DeltatarO strains – OD600, teichoic acid synthesis inhibitors, primary screen (AID 463173)). Conditions: S. aureus RN4220 wild type/DeltatarO growth, OD600, 18 h, stronger effect = lower value, screened at 18.75 µg/mL (by protocol).

SMILES	survival
Cc1cc(C)cc(NC(=O)c2cccc3c2C(=O)N(C2CCCCC2)C3)c1	42%
CC(C)CCOc1ccc(Cn2c(=O)oc3ccccc32)cc1	121%
CC1=CC(C)(C)N(CC(=O)c2ccccc2)c2ccc(C)cc21	109%
CCOC(=O)c1ccc(N2CCN(c3cccc(OC)c3)CC2)c(NC(=O)Nc2ccc(OCC)cc2)c1	-6% (active)
CC1Cc2ccccc2N1C(=O)c1nc2ccccc2s1 (stereo not given)	113%
CCOC(=O)c1cnc2ccc(OCC)cc2c1NCCc1ccc(OC)c(OC)c1	133%
Cc1ccc(Cn2c(=O)c3ccccc3n3c(-c4ccccc4)nnc23)cc1	91%
NC(=O)CSc1nnc(CNc2ccc(Cl)cc2)n1Cc1ccccc1	125%
CC(C)(C)C(=O)Nc1ccc2nc(SCCOc3ccccc3Cl)sc2c1	99%
O=C(Nc1nnc(C2CCCC2)s1)C1CC1	105%
CCC(=O)N1c2ccccc2CC1C(=O)NCCCN1CCN(c2ccc(OC)cc2)CC1 (stereo not given)	88%
COc1cc(NS(=O)(=O)c2cc3c(cc2C)n(C)c(=O)c(=O)n3C)cc(OC)c1	54%
CCN(C(=O)CSc1nc(-c2ccc(C(C)C)cc2)no1)c1cccc(C)c1	72%
COc1ccc(Cn2c(CO)cnc2SCc2ccc(F)cc2)cc1	-1% (active)
CC(C)OCCCNC(=O)Cc1ccc(NC(=O)N2CCCCc3ccccc32)cc1	77%
Cc1ccc(-c2onc(C)c2C)cc1S(=O)(=O)Nc1ccc(Cl)cn1	89%
CCCn1cc(S(=O)(=O)c2ccc(CC)cc2)c(=O)c2cc(F)c(N(CC)CC)cc21	68%
COc1ccc(-c2nc3nc(C)cc(N4CCN(c5cccc(C(F)(F)F)c5)CC4)n3n2)cc1	88%
Cc1nc2nc(SCC(=O)NCc3ccccc3)nn2c(C)c1Cc1ccccc1	0% (active)
COc1ccc(C(=O)Nc2c(C(=O)c3ccccc3)oc3ccccc23)cc1	75%
CCOc1ccc2nc(Cl)c(CN(Cc3ccco3)C(=O)N(C)C)cc2c1	109%
COC(=O)c1cc2oc(C)cc2n1Cc1ccc(Cl)cc1	72%
COc1ccc(CNC(=O)C2CCN(c3nc4ccccc4[nH]3)CC2)cc1OC	47%

SMILES	survival
CC(C(=O)N(C(C)C)C(C)C)N1CCN(C)CC1 (stereo not given)	93%
CC(C)c1ccc(NC(=O)c2cccc3c2C(=O)N(C2CCCCC2)C3)cc1	1% (active)
COc1ccc(S(=O)(=O)Nc2ccc(-c3cn4c(C)csc4n3)cc2)cc1	78%
Cc1nc2ccccc2c(=O)n1/N=C1\C(=O)N(C)c2ccccc21	108%
COc1ccc(NC(=O)Cn2c(=O)n(CCCCCC(=O)NCc3ccc4c(c3)OCO4)c(=O)c3sccc32)cc1Cl	89%
O=C(CCn1nc(-c2ccccc2)c2ccccc2c1=O)Nc1ccccc1	86%
CC(=O)c1cc(-c2ccc(F)cc2)n(CC(=O)Nc2cc(C)cc(C)c2)c1C	66%
Cc1c(C(C)(C)C)sc(=N)n1C	86%
COc1cccc(C(=O)Nc2cccc(OCc3cc(=O)n4cccc(C)c4n3)c2)c1	134%
O=C(NCCn1cc(SCc2cccc(F)c2)c2ccccc21)c1cccc(C(F)(F)F)c1	8% (active)
CCNC(=O)C1CCN(c2nc3ccccc3nc2C(F)(F)F)CC1	148%
COc1ccc(C2CC(=O)c3cc(-c4nc(-c5cccc(Cl)c5)cs4)c(=O)[nH]c3C2)cc1 (stereo not given)	67%
Cc1ccc(CN2C(=O)C(O)(CC(=O)c3ccc(C)cc3)c3ccccc32)cc1 (stereo not given)	66%
COc1ccc(N2CCN(C(c3ccccc3)c3nnc(-c4ccccc4Cl)o3)CC2)cc1 (stereo not given)	22%
Cc1c(C(=O)NCCc2ccc(Cl)cc2)sc2nc3n(c(=O)c12)CCCC3	78%
O=C(C1CCN(c2ncnc3c2nc2n3CCCCC2)CC1)N1CCN(c2ccc(Cl)cc2)CC1	55%
Cc1ccc(C(=O)N(c2ccc(C)cc2)S(=O)(=O)c2ccc(Cl)cc2)cc1	73%
Cn1c(=O)c(=O)n(C)c2cc(N3CCOCC3)c(NS(=O)(=O)c3ccc(F)c(Cl)c3)cc21	63%
Cc1ccc(N(C)C(=O)Cn2cc(S(=O)(=O)N3CCCC3)c(S(=O)(=O)N3CCCC3)c2)cc1	73%
Cc1ccc(NC(=O)NCC2CCN(Cc3cccc(Cl)c3)CC2)cc1Cl	-6% (active)
COc1ccc(S(=O)(=O)NCCc2cn3ccsc3n2)cc1	82%
Cc1cccc(C)c1-n1ncc(C(=O)NCCN2CCOCC2)c1C1CCN(C(=O)OC(C)(C)C)CC1	75%
CCOC(=O)c1ccccc1NC(=O)C(=O)Nc1ccc2nc3n(c(=O)c2c1)CCCCC3	123%

SMILES	survival
COC(=O)CCc1sc(Nc2ccc(OC)cc2)nc1-c1ccc(OC)cc1	77%
Cc1ccccc1C(=O)Nc1c(C)nc(Nc2ccccc2)nc1Nc1ccccc1	94%
Cc1ccc(CCNC(=O)c2ccc3c(c2)N(Cc2cccc(F)c2)C(=O)c2ccccc2S3)cc1	71%
O=C(c1ccc(F)cc1)n1nc(-c2cccnc2)nc1NCc1ccccc1	81%
CN(C)c1ccc(C(CNS(=O)(=O)c2ccc(Cl)cc2)N2CCCC2)cc1 (stereo not given)	-3% (active)
CC(=O)c1ccc(NC(=O)C2CCC(CNS(=O)(=O)c3cccs3)CC2)cc1 (stereo not given)	60%
Cc1ccc(CCNC(=O)c2ccc(CSCc3ccccc3C)o2)cc1	0% (active)
O=C(NC1CCCCCC1)c1cc2c(Cl)nc3ccccc3c2s1	123%
Cc1cccc(-c2nc(CCNC(=O)COc3ccccc3)cs2)c1	73%
CCC(C(=O)NCCc1ccc(OC)c(OC)c1)n1nc(C)c2sc3ccccc3c2c1=O (stereo not given)	79%
CS(=O)(=O)c1ccc(-c2nn[nH]n2)cc1	103%
Cc1ccc(-n2c(SCC(=O)NCc3ccccc3)nc3n[nH]c(C)c3c2=N)cc1Cl	-6% (active)
C=C(C)Cn1c(=O)c2c(nc3n2CCN3c2ccc(F)cc2)n(C)c1=O	85%
Cc1ccc(-n2cc(-c3ccccc3)c3c(N4CCCCC4)ncnc32)cc1	80%
COc1ccc(CNC(=O)c2nc(S(=O)(=O)Cc3ccccc3)ncc2Cl)cc1	34%
CCCn1c2ccccc2c2cnn(CC(=O)NCC3CCN(Cc4ccc(C)cc4)CC3)c(=O)c21	-1% (active)
O=C(Nc1ccc(Cl)c(-c2nc3ccccc3o2)c1)c1cccc2c(Cl)cccc12	67%
COc1cccc(/C=N/c2nc3ccccc3n2C)c1O	106%
CCOC(=O)c1scc(-c2ccc(C)cc2)c1S(=O)(=O)Nc1cc(Cl)ccc1OC	-6% (active)
CCN(C(=O)c1cc2c(s1)-c1ccccc1OC2)c1cc(Cl)ccc1OC	8% (active)
COc1ccc(-c2noc(CN(C(=O)COc3cc(C)c(Br)c(C)c3)C(C)C)n2)cc1	7% (active)
CCOc1ccc(CCNC(=O)c2cc3c(s2)-c2ccccc2OC3)cc1OCC	90%
Cc1cc(C)cc(NS(=O)(=O)c2ccc3[nH]cc(C(=O)NCc4ccccc4Cl)c(=O)c3c2)c1	111%

SMILES	survival
CCc1ccc(NC(=O)c2oc3c(c2C)-c2[nH]ncc2CC3)cc1	59%
COc1cc(-c2noc(CCC(=O)Nc3cc(C)ccc3C)n2)cc(OC)c1OC	82%
FC(F)(F)c1ccc2c(c1)ncc1c(-c3ccccc3)nn(-c3ccccc3)c12	125%
CCCCCOc1ccc(/C=C/C(=O)Nc2sc(C)c(C)c2C(=O)OCC)cc1OC	132%
CC(=O)N1c2ccccc2N(C)C(=O)C1(C)C	105%
COc1ccc(C2c3c(n(C)c4ccccc34)C(=O)N2CC(=O)Nc2ccc(F)cc2)cc1 (stereo not given)	81%
COc1ccc(S(=O)(=O)n2nc(C)c(S(=O)(=O)N3CCCCCC3)c2C)cc1C	55%
O=C(CN1C(=O)CCn2nc(-c3ccccc3)cc21)NCc1ccc(Cl)cc1	-3% (active)
Cc1ccc(NC(=O)Cn2c(=O)n(Cc3ccccc3)c(=O)c3sc4ccccc4c32)cc1	93%
CCOC(=O)c1sc(NC(=O)c2c(-c3ccccc3)c(-c3ccccc3)nn(C)c2=O)nc1C	71%
O=C(CSCc1cccc(F)c1)NCc1ccccc1	85%
Cc1cc(OCCn2c(CCNC(=O)C3CCCCC3)nc3ccccc32)ccc1Cl	67%
COc1ccc(Cn2ccc3nc(C)c(C(=O)Nc4ccc(F)cc4)cc3c2=O)cc1	-3% (active)
CCc1nc2c(cnn2-c2ccc(Cl)cc2)c(=O)n1-c1ccc(OC)c(Cl)c1	78%
CCc1noc(-c2ccc(N3CCC(C)CC3)c([N+](=O)[O-])c2)n1	93%
Clc1ccccc1CN1CCN(Cc2ccco2)CC1	101%
CCCS(=O)(=O)NCCc1sc2nc(-c3ccc(Cl)cc3)nn2c1C	81%
COc1ccc(-c2cc(C(F)(F)F)nc(-n3nc(C(F)(F)F)cc3C)n2)cc1	50%
COc1cc(C)ccc1OCCSc1nc(-c2cccc(C)c2)nc2cc(=O)[nH]n12	88%
CC(C)(C)OC(=O)N1CCC(c2c(C(=O)NCCN3CCOCC3)cnn2-c2cccc(F)c2)CC1	120%
COc1cc(OC)cc(-c2nc(-c3cccc(C)c3)no2)c1	-15% (active)
